Screening results as filed in PubChem.
HT1080 IDH1KD tx = HT-1080 IDH1 knockdown cell toxicity (counter line). Potency, µM (titrated, usually from 46.1 µM), for the others: top-dose activity, negative = toxicity, hits mostly cytotoxic. 360,000 compounds, 2% hits. AID 686971. HT-1080 IDH1 knockdown viability, ATP luminescence, 48 h;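 further: potency means the concentration at half of the fitted maximal effect; 0% = DMSO wells and -100% = cell-free medium wells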
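Cytotoxicity counter-line: IDH1KD HT-1080, 48 h, CellTiter-Glo. Curves classed by r2, magnitude and activity.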
IL1B secr inh = blocks inflammasome-driven IL-1 beta release; THP-1 LPS/ATP IL-1B secretion, AlphaLISA, 16 h; stronger effect = lower value; activity change, % at 57.5 µM; 360,000 compounds, 4.7% hits; AID 743279; in the data active means activity change below about -50%; inconclusive means mostly about -30% to -49%
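THP-1 cells pretreated 1 hr with compounds (up to 57.5 uM final), then stimulated with LPS (250 ng/mL final) plus ATP (1.25 mM final); secreted IL-1B measured by AlphaLISA after 16 hr, decreased signal indicating inhibition.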
HT1080-NT tox = kills 2HG-producing HT-1080-NT fibrosarcoma cells | 360,000 compounds, 1.6% hits | Potency, µM (doses to about 46.1 µM), inactives show at the highest dose activity, negative = less viability, hits mostly cytotoxic | HT-1080-NT fibrosarcoma viability, CellTiter-Glo ATP luminescence, 48 h;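 further: NT is the 2HG producing partner of a matched IDH1 knockdown line; potency means the concentration at half of the fitted maximal effect; 0% = DMSO-treated cells and -100% = media-only wells without cells; nearly all actives have a fitted effect of over 55% in size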
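750 cells/well, RPMI + 5% FBS; 2 h settle, compound pin-transfer, 48 h at 37 degrees C. CellTiter-Glo 10 min RT, luminescence. Normalized to DMSO and media-only wells.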
TDP1 cell noCPT = qHTS for Inhibitors of human tyrosyl-DNA phosphodiesterase 1 (TDP1): qHTS in cells in absence of CPT; DT40 Tdp1-/- hTDP1 cells, no CPT, ATP luminescence, 48 h; 420,000 compounds, 15% hits; Potency, µM (doses to about 46.2 µM), for the others: top-dose activity change, negative = growth inhibition, hits mostly inhibitors; further: potency means the concentration at half of the fitted maximal effect; nearly all actives have a fitted effect of over 55% in size
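Stably hTDP1-transfected Tdp1-null chicken DT40 cells were treated with library compounds minus camptothecin and grown for at least 48 hr at 37 °C, after which cellular ATP was quantified by luminescence.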
DT40 TDP1 CPT = growth inhibition of DT40 Tdp1-/-;hTDP1 cells with camptothecin (screen for TDP1 inhibitors) | Potency, µM (series often up to 46.2 µM), for the others: at the highest dose activity change, negative = growth inhibition, most hits filed as inhibitors | chicken DT40 Tdp1-/-;hTDP1 cells + 20 nM CPT, ATP luminescence, 48 h | 420,000 compounds, 12% hits; further: potency means the concentration at half of the fitted maximal effect; nearly all actives have a fitted effect of over 55% in size
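Chicken DT40 Tdp1-/- cells complemented with human TDP1, 400 cells/well, exposed to compounds plus 20 nM camptothecin for at least 48 h at 37 C; viability read as ATP content by CellTiter-Glo luminescence.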
Active calls of the source: *; ? = inconclusive; nt = no result given; ! = a repeat was not active; [ ] = another dose, or the depositor's remark. In the library only some 19% were active in any assay of this set; here they are far more common. Unless noted, the call rests on the fitted dose curve; in most records, active means well fitted curve in the direction sought with a large enough effect; inconclusive means small, poorly fitted or top-dose-only effect, or another doubt; inactive means no such curve, though single readings can be large; an effect the other way counts as inactive or inconclusive. Unless noted, on the % scale 0 is the no-effect control and ±100 the full control effect.

SMILES	HT1080 IDH1KD tx	IL1B secr inh	HT1080-NT tox	TDP1 cell noCPT	DT40 TDP1 CPT
Cc1ccccc1C1CC(c2ccc(Br)cc2)Nc2nc(N)nn21 (stereo not drawn)	-23.8%	?	-7.8%	-27.8%	-21.9%
O=C(CN1CCC(c2nc3ccccc3s2)CC1)N1CCCCC1	2.3%	43.2	-2.3%	?	?
Clc1ccc(OCCOCCN2CCc3ccccc3C2)c(Cl)c1	23.1µM*	-82.5*	23.1µM*	23.1µM*	?
CCCCOc1ccc(C(O)C(CN2CCOCC2)c2ccccc2)cc1 (stereo not drawn)	-8.6%	11.0	6.0%	-15.2%	-22.0%
COc1ccc(NC(=S)N2CCN(Cc3cccc(F)c3)CC2)c(OC)c1	8.5%	26.1	10.5%	20.6µM*	23.1µM*
O=C1OC(C(Cl)(Cl)Cl)Nc2ccccc21 (stereo not drawn)	10.2%	17.4	15.2%	-1.6%	-4.9%
Cc1cnc(C(=O)NCC(c2ccccc2)c2ccccc2)cn1	11.4%	77.7	-0.3%	?	?
CCN1CCCc2cc(CN(CCN3CCOCC3)C(=S)Nc3cccc(C)c3)ccc21	-11.5%	?	-19.4%	?	16.4µM*
Cc1ccc2nc(NC(=O)CCn3c(=O)sc4ccccc43)sc2c1	-6.0%	26.8	1.1%	?	18.4µM*
CCCN(CCC)c1ncnc2c1cnn2-c1ccc(OC)cc1	8.2%	-65.4*	4.3%	?	?
O=S(=O)(NCC1CCN(c2ccc(S(=O)(=O)N3CCOCC3)cc2)CC1)c1ccc(F)cc1	-17.0%	-5.0	-22.4%	20.6µM*	23.1µM*
CC(C)C[C@H]1COCCS(=O)(=O)N1Cc1cccc(Cl)c1	3.6%	8.6	0.0%	?	14.6µM*
O=C(Cc1ccc(Cl)cc1)N/N=C/c1ccncc1	-8.0%	-8.3	-2.7%	-24.0%	-7.6%
COc1cccc(NC(=O)Cn2c(=O)n(CC3CCCO3)c(=O)c3ccccc32)c1 (stereo not drawn)	8.9%	-12.7	10.8%	-8.4%	-7.9%
CCn1c(CNc2ccc(Cl)cc2)nnc1SCc1ccccc1	-12.2%	-76.4*	-4.9%	?	?
O=Nc1c(-c2c(O)[nH]c3cc(Br)ccc23)[nH]c2ccccc12	8.2µM*	-105.6*	5.17µM*	14.6µM*	?
CCCCNc1nc(Oc2ccc(=O)n(C)n2)nc(N(C)C)n1	nt	nt	nt	0.5%	-0.2%
COc1ccc(-c2cc(C(=O)N3CCCCC3)c3ccccc3n2)cc1OC	-8.7%	-69.3*	-11.4%	-50.0%	?
Cc1ccc(NC(=O)c2ncn(CC(=O)N[C@H](CO)Cc3c[nH]c4ccccc34)n2)cc1C	-2.7%	-9.8	0.5%	-8.3%	4.0%
C/C(=N\Nc1nc2ccc(Cl)cc2o1)c1ccccc1	-4.8%	-6.4	-4.3%	?	7.6%
CC(Oc1ccc(Br)cc1)C(=O)NCC1(N2CCCCC2)CCCCC1 (stereo not drawn)	-13.2%	-8.5	-11.9%	-18.0%	-28.9%
O=C(Cc1ccc(Cl)cc1)Nc1cccnc1Cl	13.5%	-27.5	8.9%	-3.9%	5.7%
COc1ccc(S(=O)(=O)N2CCC(C(=O)Nc3ccccc3N3CCCC3)CC2)cc1OC	5.0%	?	16.0%	-5.2%	?
COc1ccc(Oc2ncc3nc(-c4cn(C)c5ccccc45)c(=O)n(C4CC4)c3n2)cc1	nt	nt	nt	10.1%	4.4%
COc1ccc(CNC(=O)C(=O)NCC(c2cccnc2)N2CCN(c3ccccc3)CC2)cc1 (stereo not drawn)	nt	nt	nt	13µM*	16.4µM*
SMILES	HT1080 IDH1KD tx	IL1B secr inh	HT1080-NT tox	TDP1 cell noCPT	DT40 TDP1 CPT
CCN(CC)c1ccc(NC(=O)c2sc3nc(-c4ccccc4)cn3c2C)cc1	nt	nt	nt	5.17µM*	3.66µM*
CCCn1c(SCC(=O)NCc2ccccc2Cl)n[nH]c1=O	-8.5%	7.0	-3.4%	0.6%	-7.0%
Cc1nc([N+](=O)[O-])cn1CC(=O)c1ccc2c(c1)OCCCO2	nt	nt	nt	?	-29.6%
Cc1nccc(-c2cc(-c3ccc(Cl)cc3Cl)no2)n1	9.3%	-3.3	13.3%	-6.3%	1.4%
CCCOc1ccccc1/C=C1\SC(N2CCCCC2)=NC1=O	?	-60.8*	?	5.8µM*	?
O=C(O)CNC(=O)c1ccccc1I	nt	nt	nt	0.6%	-8.9%
C(=C\c1ccccc1)/CN1CCN(C(c2nnnn2C2CCCCC2)C2CC2)CC1 (stereo not drawn)	?	-5.4	?	16.4µM*	?
COc1ccccc1OCC(=O)NNC(=O)CSC(=S)N1CCCC1	6.1%	-6.5	-1.6%	1.1%	-1.9%
CN(C)CCCN(Cc1ccccc1)C(=S)Nc1cccc(C(F)(F)F)c1	-13.2%	16.5	-5.1%	?	14.6µM*
Cc1ccc(CS(=O)(=O)c2ncc(Cl)c(C(=O)Nc3ccc(OC(F)F)cc3)n2)cc1	?	-103.4*	16.4µM*	3.66µM*	3.66µM*
O=C(Nc1nc(-c2ccc(F)cc2)cs1)C1CCCO1 (stereo not drawn)	5.3%	-55.7*	-1.8%	?	?
O=C(COc1ccc(F)cc1)NCc1ccc2c(c1)CCN2C(=O)c1ccccc1	nt	nt	nt	6.5%	10.5%
Cc1ccc(N(Cc2ccccc2)C(=O)c2cc(S(=O)(=O)N3CCOCC3)ccc2C)cc1	-10.2%	7.7	0.0%	13µM*	20.6µM*
Cc1cc2oc(=O)cc(CNc3ccccc3F)c2cc1O	-6.0%	23.7	-20.8%	?	-13.0%
Cc1cccc(OC(C)C(=O)NCc2ccc(S(N)(=O)=O)cc2)c1 (stereo not drawn)	16.6%	28.2	6.9%	-15.7%	0.4%
Cc1nc(NC(=O)c2ccco2)sc1C(=O)O	23.1µM*	19.1	23.1µM*	10.3µM*	6.51µM*
COc1ccc2oc(-c3ccco3)cc(=O)c2c1	-1.4%	-61.8*	-1.9%	?	?
CCN(CC)CC#CCC(C)(c1ccccc1)c1ccccc1	?	?	?	16.4µM*	?
COC(=O)c1c(SC)nc2ccccc2c1OCc1ccc(C)cc1C	nt	nt	nt	25.9µM*	?
CCCc1nn2c(=O)cc(COC(=O)c3cccc(NC(=O)COc4ccc(F)cc4)c3)nc2s1	nt	nt	nt	-10.9%	0.9%
